In assay [1] the test system is TRPC4 beta (transient receptor potential cation channel C4), mouse. Briefly: activators of mouse TRPC4 channel, confirmation, cell-based, Fluo4 calcium, HEK293 TRPC4beta/mu-opioid, duplicates, 10 µM (AID 2426;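 active means fluorescence ratio normalized to control raised more than 50% in primary screen plus both repeat runs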;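 on activation: percent rise of integrated ratio over buffer wells lacking compound which define 0%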). Conditions: Fluo4 calcium fluorescence, at 10 µM; stronger effect = higher value.
Assay [2] has as its system transient receptor potential cation channel C4 beta (TRPC4), mouse. Briefly: activators of mouse TRPC4 channel, confirmation, cell-based, second round, Fluo4, HEK293 TRPC4beta/mu-opioid, 1 µM (AID 2461;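 active means primary screen active and over 50% activation in each of two duplicate runs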). The settings on record: Fluo4 calcium fluorescence, at 1 µM; stronger effect = higher value.
Assay [3] deals with TRPC4 (transient receptor potential cation channel C4 beta), mouse. The assay is described as follows: positive allosteric modulators of mouse TRPC4, confirmation, cell-based, second round, Fluo-4, HEK293 TRPC4beta/mu-opioid, 1 µM (AID 2554;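 active means primary screen hit whose fluorescence ratio, in both repeats, exceeds the weak agonist control mean by 3 SD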). Conditions: DAMGO EC20, Fluo-4 calcium flux, at 1 µM; stronger effect = higher value. For orientation: A change in cytosolic calcium serves as a functional read-out for many receptors and channels.

Assay [4] relates to TRPC4 beta (transient receptor potential cation channel C4), mouse. Briefly: positive allosteric modulators of mouse TRPC4, confirmation, cell-based, Fluo-4, HEK293 TRPC4beta/mu-opioid (AID 2555;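 active means primary screen hit whose calcium fluorescence ratio, in both repeats, exceeds the weak agonist control mean by 3 SD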). The settings on record: DAMGO EC20, Fluo-4 calcium flux, at 10 µM; stronger effect = higher value.
Assay [5] addresses Short transient receptor potential channel 4 (Mus musculus) (UniProt Q9QUQ5). Briefly: inhibitors of mouse TRPC4 channel, confirmation, cell-based, Fluo4, HEK293 TRPC4beta/mu-opioid (AID 2636;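 active means calcium signal cut by more than 3 SD below the full-agonist control yet still positive, in both repeats and the earlier primary screen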). The settings on record: DAMGO, Fluo4 calcium flux, at 10 µM; stronger effect = higher value.
Assay [6] has the same target. Briefly: inhibitors of mouse TRPC4 channel, confirmation, cell-based, second round, Fluo4, HEK293 TRPC4beta/mu-opioid, 1 µM (AID 2637;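 active means calcium signal ratio cut to more than 3 SD under the fully stimulated control mean yet still positive, in both repeats and the primary screen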;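 on inhibition: percent of integrated ratio relative to wells lacking test compound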). The settings on record: Fluo4 calcium flux, DAMGO, at 1 µM; stronger effect = higher value.
Assay [7] has the same target. Briefly: mouse TRPC4 channel activators, dose response, cell-based, HEK293 TRPC4/mu-opioid, Fluo-4 calcium (AID 434937;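 active means primary screen activator hit with a dose response curve and TRPC4 channel activation at any tested dose; inactive means no activation, no dose response, or not a primary hit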).
For assay [8] the target is unchanged. The assay is described as follows: TRPC4 positive allosteric modulators, dose response, cell-based, HEK293 TRPC4/mu-opioid, Fluo-4 calcium, EC20 DAMGO (AID 434941;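 active means earlier screen potentiator hit that boosts the TRPC4 ion channel at some dose, with a dose response; inactive means no potentiation, no dose response, or not a prior hit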;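 further: calcium entry triggered by an EC20 dose of DAMGO at the co-expressed mu-opioid receptor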).
For assay [9] the target is unchanged. The assay is described as follows: mouse TRPC4 channel inhibitors, dose response, cell-based, HEK293 TRPC4/mu-opioid, Fluo-4 calcium (AID 434942).
Assay [10] deals with Short transient receptor potential channel 6 (Mus musculus) (UniProt Q61143). The assay is described as follows: inhibition of mouse TRPC6 channel, confirmation, selectivity assay for TRPC4 inhibitor project, cell-based, HEK293, membrane potential dye, duplicate (AID 434948;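 active means active in primary screen and both duplicates, each dropping signal beyond three positive-control SD with fluorescence still positive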). Conditions: HEK293 TRPC6, membrane potential dye fluorescence, at 10 µM, stimulated with maximal-effect acetylcholine; stronger effect = higher value.

Assay [11] has the same target. Briefly: activation of mouse TRPC6 channel, confirmation, selectivity assay for TRPC4 activator project, cell-based, HEK293, membrane potential dye, duplicate (AID 434950;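 active means membrane potential signal rise above negative control mean plus 3 SD in both duplicates, also active in the earlier TRPC4 screen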;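 on activation: 0% = buffer only wells and 100% = acetylcholine maximal-effect wells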). Conditions: HEK293 TRPC6, membrane potential fluorescence, at 10 µM; stronger effect = higher value.
For assay [12] the target is unchanged. Briefly: TRPC6 potentiation by TRPC4 potentiator hits, confirmation, selectivity assay for TRPC4 potentiator project, HEK293 cells, membrane potential dye, duplicate (AID 434952;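 active means compound raising the membrane signal above positive-control mean plus 3 SD in both repeats, and a primary screen hit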). The settings on record: HEK293 TRPC6, membrane potential dye fluorescence, at 10 µM, maximal acetylcholine added after compound; stronger effect = higher value.
The target in assay [13] is Short transient receptor potential channel 4 (Mus musculus) (UniProt Q9QUQ5). The assay is described as follows: calcium flux activators in TRPC4/5HT1a cells, counter-screen for TRPC4 activator project, cell-based, second counter screen, HEK293 TRPC4/5HT1a, Fluo-4 (AID 434977;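 active means calcium signal rise above buffer-control mean plus 5 SD in both duplicates, and also a hit in the primary screen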;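 on activation: plate controls were assay buffer for no effect and maximal serotonin response for full effect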). Conditions: Fluo-4 calcium flux, at 10 µM; stronger effect = higher value.
A short description of assay [14]: calcium flux inhibitors in TRPC4/5HT1a cells, confirmation, counter-screen for TRPC4 inhibitor project, cell-based, second counter screen, HEK293 TRPC4/5HT1a, Fluo-4 (AID 434978;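 active means primary screen active whose calcium signal fell more than 3 SD beyond the full-serotonin control mean in both duplicate plates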;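 further: serotonin given first at submaximal then at maximal dose after compound preincubation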). The settings on record: Fluo-4 calcium flux, at 10 µM, serotonin added to trigger calcium flux; stronger effect = higher value.
Assay [15] relates to TRPC4 (mouse), co-expressed with 5HT1a in HEK293. Briefly: calcium flux potentiators in TRPC4/5HT1a cells, confirmation, counter-screen for TRPC4 potentiator project, cell-based, second counter screen, HEK293 TRPC4/5HT1a, Fluo-4 (AID 434979;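 active means signal rise over 3 SD above mean of control wells given weak agonist, in both repeats and first screen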). Conditions: Fluo-4 calcium flux, at 10 µM, serotonin added at its EC20 dose; stronger effect = higher value.
Assay [16] is described as follows: calcium flux activation in mu-opioid HEK293 cells, confirmation, counter-screen for TRPC4 activator project, cell-based, HEK293 mu-opioid receptor line (AID 449723;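 active means hit in primary screen, with calcium signal over 5 SD above buffer well mean in both duplicates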;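 further: counter screen cells carry the mu-opioid receptor alone and lack TRPC4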). Conditions: Fluo-4 calcium fluorescence, at 10 µM; stronger effect = higher value.
Assay [17] is described as follows: calcium flux enhancement in mu-opioid HEK293 cells, confirmation, counter-screen for TRPC4 allosteric potentiator project, cell-based, HEK293 mu-opioid receptor line (AID 449724;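 active means calcium signal rise more than 3 SD above the low-dose agonist control mean, in both duplicate plates and the primary screen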;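 further: HEK293 cells carrying mu-opioid receptor only with no TRPC4 channel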). The settings on record: Fluo-4 calcium flux, at 10 µM, compound added before EC20 DAMGO stimulus; stronger effect = higher value.

For part of these data: Entries with a potency or affinity are not part of this list. Activity calls are given as the source filed them.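 How the source made its calls, unless noted: active means primary screen inhibitor hit that blocks the TRPC4 channel at some tested dose, yielding a dose curve; inactive means the rest.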

Sequence of Short transient receptor potential channel 6 (Mus musculus) (Q61143 whole entry, looked up): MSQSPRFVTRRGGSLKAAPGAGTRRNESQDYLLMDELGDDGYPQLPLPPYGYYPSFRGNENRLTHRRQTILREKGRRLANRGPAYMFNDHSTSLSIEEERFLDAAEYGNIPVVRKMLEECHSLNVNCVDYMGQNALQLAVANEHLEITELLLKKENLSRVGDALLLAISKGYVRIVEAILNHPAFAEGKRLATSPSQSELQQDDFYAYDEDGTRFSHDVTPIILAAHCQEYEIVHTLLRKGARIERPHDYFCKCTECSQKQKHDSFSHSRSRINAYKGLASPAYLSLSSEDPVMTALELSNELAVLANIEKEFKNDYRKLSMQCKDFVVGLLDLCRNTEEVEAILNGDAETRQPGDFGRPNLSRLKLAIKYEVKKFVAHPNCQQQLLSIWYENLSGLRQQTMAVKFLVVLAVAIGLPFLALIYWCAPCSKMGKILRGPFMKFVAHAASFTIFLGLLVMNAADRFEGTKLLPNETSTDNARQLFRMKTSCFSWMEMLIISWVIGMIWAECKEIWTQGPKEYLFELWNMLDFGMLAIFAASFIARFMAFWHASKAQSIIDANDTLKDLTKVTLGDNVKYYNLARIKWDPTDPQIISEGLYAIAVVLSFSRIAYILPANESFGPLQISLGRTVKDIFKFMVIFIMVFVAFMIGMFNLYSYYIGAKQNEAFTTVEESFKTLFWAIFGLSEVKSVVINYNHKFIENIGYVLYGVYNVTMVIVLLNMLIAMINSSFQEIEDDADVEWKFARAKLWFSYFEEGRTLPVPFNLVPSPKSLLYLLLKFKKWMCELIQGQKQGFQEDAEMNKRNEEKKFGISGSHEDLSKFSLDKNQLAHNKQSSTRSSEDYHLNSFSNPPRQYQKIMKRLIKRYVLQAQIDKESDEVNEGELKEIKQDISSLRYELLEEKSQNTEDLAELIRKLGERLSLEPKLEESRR
Sequence of Short transient receptor potential channel 4 (Mus musculus) (Q9QUQ5 whole entry, looked up): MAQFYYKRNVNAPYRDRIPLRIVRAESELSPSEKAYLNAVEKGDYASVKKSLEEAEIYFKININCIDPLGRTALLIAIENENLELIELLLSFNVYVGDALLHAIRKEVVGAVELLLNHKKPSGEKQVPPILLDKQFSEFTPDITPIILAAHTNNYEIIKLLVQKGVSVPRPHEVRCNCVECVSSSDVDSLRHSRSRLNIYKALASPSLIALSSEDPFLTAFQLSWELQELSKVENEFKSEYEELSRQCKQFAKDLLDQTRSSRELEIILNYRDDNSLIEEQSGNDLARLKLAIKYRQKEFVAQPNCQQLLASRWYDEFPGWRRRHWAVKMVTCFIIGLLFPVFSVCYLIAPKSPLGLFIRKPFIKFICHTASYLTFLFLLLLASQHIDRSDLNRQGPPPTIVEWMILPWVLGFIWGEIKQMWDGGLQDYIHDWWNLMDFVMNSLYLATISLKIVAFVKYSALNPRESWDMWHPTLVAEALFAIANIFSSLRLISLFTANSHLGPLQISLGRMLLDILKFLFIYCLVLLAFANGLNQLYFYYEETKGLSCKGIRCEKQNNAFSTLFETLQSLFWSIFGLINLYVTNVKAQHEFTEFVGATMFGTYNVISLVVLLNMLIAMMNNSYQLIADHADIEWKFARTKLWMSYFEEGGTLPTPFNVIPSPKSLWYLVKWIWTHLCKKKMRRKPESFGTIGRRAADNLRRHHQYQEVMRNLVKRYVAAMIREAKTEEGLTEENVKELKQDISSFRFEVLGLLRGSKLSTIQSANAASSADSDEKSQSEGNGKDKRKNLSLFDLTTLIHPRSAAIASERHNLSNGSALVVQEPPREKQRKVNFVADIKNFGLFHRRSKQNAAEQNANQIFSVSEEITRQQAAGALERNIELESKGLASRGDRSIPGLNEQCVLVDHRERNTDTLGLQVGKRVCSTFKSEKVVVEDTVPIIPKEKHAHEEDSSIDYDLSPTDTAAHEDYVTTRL

`CN1/C(=C\C=[N+](C)c2ccccc2)C(C)(C)c2ccccc21`: the outcome in assay [1], in assay [2], in [3], in assay [4], in assay [5] and in [6] was inactive. Also, the result in [7], in assay [8], in assay [9], in assay [10], in [11] and in [12] was inactive. Also, the outcome in [13], in [14], in assay [15], in assay [16] and in [17] was inactive.
Consider `c1ccc(Nc2c3c(nc4ccccc24)CCC3)cc1`, for which the result in assay [1], in assay [2], in assay [3], in assay [4], in assay [5] and in assay [6] was inactive. Further, the result in [7], in [8], in assay [9], in assay [10], in assay [11] and in assay [12] was inactive. In addition, the outcome in [13], in assay [14], in assay [15], in [16] and in [17] was inactive.
With `COc1ccc(CN2CCN(c3nc4ccccc4s3)CC2)cc1`, the result in assay [1], in [2], in assay [3], in assay [4], in assay [5] and in assay [6] was inactive. Moreover, the outcome in [7], in assay [8], in [9], in [10], in assay [11] and in assay [12] was inactive. The outcome in assay [13], in assay [14], in assay [16] and in assay [17] was inactive. Moreover, in assay [15], the potentiation is 12.4% (active).
For the molecule `CC(=O)Nc1cccc(C(=O)OC(C(=O)c2ccc(C)cc2)c2ccccc2)c1` (stereo not given), the outcome in assay [1], in assay [2], in [3], in assay [4], in assay [5] and in [6] was inactive. For the same molecule, the outcome in [7], in assay [8], in assay [9], in assay [10], in assay [11] and in assay [12] was inactive. Besides, the outcome in assay [13], in assay [14], in assay [16] and in [17] was inactive. In addition, the potentiation in [15] is 22.7% (active).
Turning to `O=[N+]([O-])c1ccc(S(=O)(=O)NCCCc2ccccc2)cc1`, the outcome in [1], in assay [2], in assay [3], in assay [4], in assay [5] and in [6] was inactive. Besides, the outcome in [7], in assay [8], in assay [9], in assay [10], in assay [11] and in assay [12] was inactive. The result in assay [13], in assay [14], in assay [15], in assay [16] and in assay [17] was inactive.
Regarding `Cc1cc(S(=O)(=O)NC2CCN(Cc3ccccc3)CC2)c(C)cc1Cl`, the result in [1], in assay [2], in assay [3], in assay [4], in [5] and in assay [6] was inactive. The outcome in assay [7], in assay [8], in assay [9], in assay [10], in assay [11] and in assay [12] was inactive. Besides, the result in assay [13], in assay [14], in [16] and in assay [17] was inactive. For the same molecule, the potentiation in assay [15] was 23.1% (active).
In the case of `O=C(COc1ccccc1-c1ccccc1)NCc1ccco1`, the outcome in assay [1], in [2], in assay [3], in assay [4], in assay [5] and in assay [6] was inactive. Further, the result in [7], in [8], in assay [9], in assay [10], in [11] and in assay [12] was inactive. Moreover, the result in assay [13], in [14], in [15], in assay [16] and in assay [17] was inactive.
Take `CCOC(=O)c1c(C)oc2ccc(O)c(CN3CCCCC3)c12`: the outcome in assay [1], in [2], in [3], in [4], in [5] and in [6] was inactive. Moreover, the result in assay [7], in assay [8], in assay [9], in [10], in assay [11] and in [12] was inactive. Moreover, the result in [13], in assay [14], in assay [15], in assay [16] and in [17] was inactive.
Consider `CCCNc1nc2ccccc2n2c(C)nnc12`, for which the outcome in assay [1], in assay [2], in [3], in assay [4], in assay [7] and in assay [8] was inactive. In addition, the result in assay [9], in assay [10], in assay [11], in assay [12], in [13] and in assay [14] was inactive. Besides, the outcome in assay [15], in assay [16] and in assay [17] was inactive. Further, the inhibition (as a rule, the relative decrease from the control value, in per cent) in assay [5] is 73% (active); in assay [6], 39% (active).
As to `C=CCn1c(=N)n(CC(O)COc2ccccc2OC)c2ccccc21` (stereo not given), the outcome in assay [1], in assay [2], in assay [3], in assay [4], in assay [5] and in assay [6] was inactive. Besides, the result in [7], in assay [8], in assay [9], in assay [10], in assay [11] and in [12] was inactive. Further, the result in [13], in [14], in [15], in [16] and in [17] was inactive.
Turning to `CCc1c(C)nc2ccc(Br)cc2c1SCCC#N`, the outcome in assay [1], in assay [2], in [3], in assay [4], in assay [5] and in assay [6] was inactive. Moreover, the result in assay [7], in assay [8], in [9], in assay [10], in assay [11] and in [12] was inactive. Also, the result in assay [13], in assay [14], in assay [15], in [16] and in assay [17] was inactive.
As to `Cc1cc(Cl)cc(C)c1OCCCCCn1ccnc1`, the activation in assay [1] is 88% (active); in assay [11], 47% (active); in assay [13] it was 34% (active). Moreover, the result in assay [2], in assay [3], in assay [4], in assay [5], in assay [6] and in assay [7] was inactive. Moreover, the result in assay [8], in assay [9], in assay [10], in assay [12], in assay [14] and in assay [15] was inactive. Also, the result in [16] and in assay [17] was inactive.
Regarding `Cc1ccc(-c2cn(-c3ccccc3)c(SCC(N)=O)n2)cc1C`, the result in assay [1], in [2], in [4], in [5], in assay [6] and in assay [7] was inactive. The outcome in assay [8], in assay [9], in assay [10], in assay [11], in assay [12] and in assay [13] was inactive. Also, the result in [14] and in assay [16] was inactive. Moreover, the potentiation in assay [3] was 29% (active); in assay [15] it was 25.4% (active). Besides, in assay [17], the activation was 741% (active).
`COc1ccc(CNCC(O)(c2ccccc2)c2ccccc2)cc1OC`: the outcome in [1], in assay [2], in [3], in assay [4], in assay [5] and in assay [6] was inactive. Moreover, the result in [7], in assay [8], in [9], in assay [10], in [11] and in assay [12] was inactive. In addition, the result in [13], in assay [14], in assay [15], in assay [16] and in assay [17] was inactive.
With `O=[N+]([O-])c1ccc(N2CCCC2)nc1N1CCCC1`, the result in assay [1], in assay [2], in [3], in [4], in assay [5] and in assay [6] was inactive. For the same molecule, the result in assay [7], in assay [8], in assay [9], in assay [10], in assay [11] and in assay [12] was inactive. Moreover, the result in assay [13], in [14], in [15], in [16] and in [17] was inactive.

The values above are taken from PubChem BioAssay.
